In PubChem BioAssay (NCI) one finds growth data, which are given here for 36 compounds.

Compounds without any hit were thinned out: in the full panel of roughly 83,000, 20% have a hit.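 Step 1: grow cells in 96-well plates. Step 2: add test compound at a single concentration. Step 3: incubate 48 h. Step 4: record percent growth.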 Values without a mark were called inactive. Active and inactive are the calls of the source. How the source made its calls: active means growth percent below 10; inactive means the rest.

The test has as its system NCI-H522 lung. Put plainly: NCI-60 one-dose screen, 48 h (100 = growth as untreated, 0 = no growth, -100 = all killed). The following applies: 10 µM unless noted.
On to `NC(=O)n1c(=O)n(-c2cccc(C(F)(F)F)c2)c(=O)c2cc(-c3ccc(F)cc3F)ccc21`, for which the growth is -11.2% (active).

Turning to `O=C1CSC(c2cn(-c3ccccc3)nc2-c2ccc(Cl)cc2)N1c1ccccc1` (stereo unspecified), the growth is 95.7%.

As for `COc1ccc(/C=N/NC(=O)CSc2nc(-c3cnccn3)cc(-c3cccs3)c2C#N)cc1`, the growth is 81.1%.

As for `C#Cc1cc(OC)c(C(=O)Nc2ccc(F)cc2C(=O)Nc2cccc(S(=O)(=O)C(F)(F)F)c2)cn1`, the growth is -69.3% (active).

For the compound `CN1c2ccccc2Sc2cc(/C=N/Nc3ccnc4cc(Cl)ccc34)ccc21`, the growth was 99.2%.

Regarding `O=C(/C=C/c1cccc(F)c1)c1cccc(OCCCOc2cccc(C(=O)/C=C/c3cccc(F)c3)c2)c1`, the growth was 83.2%.

As for `CN1CCN(Cc2ccc(NC(=O)c3cncc(C#Cc4cnc(N)nc4)c3)cc2C(F)(F)F)CC1`, the growth was 36.5%.

`O=C(CSc1nc2ccccc2c(=O)n1-c1ccc(Cl)c(Cl)c1)Nc1ccc(S(=O)(=O)Nc2ccc(Cl)nn2)cc1`: the growth is 90%.

For the compound `Cc1[nH]c(C(=O)Nc2ccc(C(N)=O)cc2N2CCOC(C)C2)c(Cl)c1Cl` (stereo unspecified), the growth is 95.1%.

`N#Cc1nc(-c2ccccc2)oc1N1CCC(C2(C(F)(F)F)N=N2)CC1`: the growth is 96.8%.

Consider `C/C(=C(\c1ccc(O)cc1)c1ccc(OCCN2CCCCCC2)cc1)c1ccc(Cl)cc1`, for which the growth is -86.9% (active).

In the case of `COc1ccc(C(=O)c2c(N)c(C#N)cn2-c2ccc(Cl)cc2Cl)cc1`, the growth was 90.3%.

As to `C#C[C@]1(O)CC[C@H]2[C@@H]3CC=C4c5sc(Nc6cccc(F)c6)nc5CC[C@]4(C)[C@H]3CC[C@@]21C`, the growth was 31.7%.

`C[C@@H]1OCC2(CCN(c3cnc(C(=O)Nc4cc(F)cc5cccnc45)cn3)CC2)[C@@H]1N`: the growth is 34.8%.

With `Cn1c(SCC(=O)c2ccc(F)cc2)nc2ccccc2c1=O`, the growth was 83.9%.

Take `O=C(CCCCCC/C=C\c1csc(Br)n1)NO`: the growth was 65.6%.

For `COc1ccc(-c2cc(-c3ccc(N4CCOCC4)cc3)n3c(n2)nc2ccccc23)cc1OC`, the growth is 87.7%.

On to `CN(C)c1cccc2c(S(=O)(=O)Nc3cccc(-c4csc(NC(=O)CCCCCN5CCN(CCO)CC5)n4)c3)cccc12`, for which the growth is 84.4%.

As to `O=c1nc(Nc2ccc([N+](=O)[O-])cc2O)sc2ccccc12`, the growth was 14.2%.

For the compound `CCc1cc(OC(=O)N2CCC(N3CCCCC3)CC2)ccc1Nc1cc(-c2ccc(-n3cccn3)cc2)[nH]n1`, the growth was 96.2%.

In the case of `COc1ccc(-c2c(C(N)=O)c(N)n(Cc3nc4ccccc4[nH]3)c(=O)c2C#N)c(OC)c1`, the growth was 95.2%.

For the compound `CCOC(=O)Nc1ccc2c(ccn2C(=O)c2cccc(F)c2)c1`, the growth is 0.367% (active).

Take `CN(C)CCCOc1ccc(C(=C(c2ccccc2)C2CCCC2)c2ccc(OCCCN(C)C)cc2)cc1`: the growth was -89.8% (active).

As for `CN1CCC[C@]2(C)[C@H]3CC[C@@H]4[C@@H]5[C@H]6OC[C@@]5(CCC6(C)C)CC[C@@]4(C)[C@]3(C)CC[C@H]2C1(C)C`, the growth is 96.3%.

Consider `CNC(=O)c1cc(-c2ccc(NC(=S)Nc3cccc(C(F)(F)F)c3)cc2)nc2cccnc12`, for which the growth is 89.7%.

With `CC1(C)C=Cc2cc(/C(N)=N/C(N)=N/c3nc4ccccc4s3)ccc2O1`, the growth was 91.2%.

In the case of `C#Cc1cc(C(=O)Nc2ccc(CNCCN3CCOCC3)c(C(F)(F)F)c2)ccc1C`, the growth is 89.6%.

Regarding `CC(C)(O)c1cncc(-c2ccc3ncc(C#N)c(N4CCc5cc(F)c(Cl)cc54)c3c2)c1`, the growth was -2.54% (active).

`CN1CCN(Cc2ccc(/C=N/Nc3ccnc4cc(Cl)ccc34)cc2)CC1`: the growth was 101%.

In the case of `Cc1ccc(C(=O)CSc2nnc(-c3ccc(-c4ccc(Cl)cc4)nc3C)o2)cc1`, the growth is 91.7%.

Consider `Cc1ccccc1N1CCN(C2=C(Cl)C(=O)c3ncccc3C2=O)CC1`, for which the growth is -28% (active).

For `O=C1Nc2ccccc2/C1=C/c1ccc(OCC(=O)c2ccccc2)cc1`, the growth is 104%.

Take `CC1=C(C)C(=O)C(Nc2ccc3c(c2)OCCO3)=C(Br)C1=O`: the growth is 96.9%.

Regarding `CCN(CC)c1ccc(/C=N/NC(=O)c2ccc(S(N)(=O)=O)cc2)c(O)c1`, the growth was 15.1%.

Turning to `Cc1ccc(S(=O)(=O)NCCCNc2nc(Nc3ccc(N4CCN(C)CC4)cc3)nc3ccsc23)cc1`, the growth was -5.6% (active).

Regarding `CN1CCN(Cc2ccc(NC(=O)c3cncc(C#Cc4cnc5ccc(NCCO)nn45)c3)cc2C(F)(F)F)CC1`, the growth was -75.8% (active).
